# Legend:
# Assay in all cases: PBM binding z-score (relative to random genomic background probes); higher = stronger binding; sequences stand for … in GC…GCGATTGACAGCGTAGAATGAAGG
# [1] = tested on: FXR:RXRa (NR concentration 270 nM, RXRa partner concentration 90 nM)
# Summary of the method: (§1)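 Regression normalization was applied to scanned fluorescence from custom Agilent 4×180K protein-binding microarrays. Before scanning, arrays were incubated 1 h with ligand-free nuclear receptor dimers, and binding was detected with antibodies against each partner (one per run). Binding z-scores use the random background probes as reference.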
# [2] = tested on: LXRa:RXRa (NR concentration 270 nM, RXRa partner concentration 90 nM)
# Summary of the method: as §1
# [3] = tested on: LXRa homodimer (NR concentration 270 nM)
# Summary of the method: as §1
# [4] = tested on: LXRb:RXRa (NR concentration 270 nM, RXRa partner concentration 90 nM)
# Summary of the method: as §1
# [5] = tested on: LXRb homodimer (NR concentration 270 nM)
# Summary of the method: as §1
# [6] = tested on: PPARa:RXRa (NR concentration 270 nM, RXRa partner concentration 90 nM)
# Summary of the method: as §1
# [7] = tested on: PPARg:RXRa (NR concentration 180 nM, RXRa partner concentration 90 nM)
# Summary of the method: as §1
# [8] = tested on: PPARg:RXRa 270nM:90nM, anti-RXR (NR concentration 270 nM, RXRa partner concentration 90 nM)
# Summary of the method: as §1
# [9] = tested on: PPARg:RXRa 30nM:10nM, anti-RXR (NR concentration 30 nM, RXRa partner concentration 10 nM)
# Summary of the method: as §1
# [10] = tested on: PPARg:RXRa 90nM:30nM, anti-RXR (NR concentration 90 nM, RXRa partner concentration 30 nM)
# Summary of the method: as §1
Sequence,PBM binding z-score [1],PBM binding z-score [2],PBM binding z-score [3],PBM binding z-score [4],PBM binding z-score [5],PBM binding z-score [6],PBM binding z-score [7],PBM binding z-score [8],PBM binding z-score [9],PBM binding z-score [10]
CAAACTAGGTCAAGGACAGTGAATCTCCGCACGC,3.5,2.6,0.383,1.84,0.431,4.98,7.68,6.71,4.3,6.04
TAGCCTAGTTCATTGGGCCAGTATAGTACGCATC,-0.0548,0.147,-0.141,0.139,-0.687,0.81,0.461,0.538,-0.446,0.253
TCTCGGAGGACAGGAAGGTCAGAGCTTTCCAGAG,0.736,1.07,0.00105,0.899,-0.565,1.87,-0.0448,1.49,2.39,1.78
GCTGCTAGGTCAACTGATGGTCAGCTTAAGCTCG,4.41,3.13,0.215,2.09,0.173,3.5,2.44,2.97,0.312,2.07
GCTATTAATTGAAAGGGCAACCGAATGATTCTCG,0.000102,0.439,1.02,0.408,-0.192,1.08,0.608,0.921,-0.0129,0.592
GATACAGGGTCAAGGCGAGAGTACGCGTATTGAT,6.79,4.05,-0.0981,3.74,0.243,5.39,5.7,5.39,2.2,4.05
CAAACTAAGTCAAGAGGTCAAAGTCCGCTTCCCG,5.6,5.87,5.56,5.06,1.95,5.52,4.19,5.54,2.73,4.86
AGAATGAGGTTACCATAGATCAGGGAAACGCTTG,1.71,6.81,-0.421,3.61,-0.0924,3.14,2.41,2.09,0.706,1.29
TAATATAGGTAAAGGTGAAAGTCGAACGATATGA,1.14,1.33,0.478,1.55,0.351,4.23,6.52,6.14,4.8,6.35
TCCGCTAGGTCAGTTGGTCAGCTAACGAGCTGCC,1.2,0.833,-0.36,0.472,-0.0467,1.57,0.233,1.55,1.2,1.49
CCTAGTTGGTCAAGTTCACACACGCTATAGGTAC,1.66,2.31,1.74,2.18,0.695,2.19,1.3,1.5,0.803,1.16
CCTATTGGGCCACGAAAGGTCATTGATTCAGTGA,3.94,5.43,5.04,4.14,0.248,4.6,2.92,4.31,1.71,3.67
TCACCAAGGTGAGCTGAGGTCGTTGATCCAACTC,1.24,0.999,-0.747,0.743,-1.63,1.6,0.00194,1.01,0.915,0.958
CTCGAAAGGTCGGTGGAGGTGAGTATACGGATAA,2.34,1.77,-0.129,1.41,-0.0636,2.82,0.577,1.22,0.0571,0.88
CCAGACAGTTGAAAGGTAACTCAGTCTGGTACGC,0.192,0.408,-0.24,0.365,-0.0531,1.47,0.992,1.75,0.231,0.964
TAGCCTAGGTCATGCGGGCCATTATAGTGTCGGC,4.23,3.27,0.473,1.96,-0.482,3.6,2.62,2.47,0.148,1.56
CCTACTGGGCCATCAGGTCAATGATATCAACGTT,1.53,0.905,0.486,1.15,-0.402,2.54,2.79,3.37,0.642,2.76
GCAGACAGGTGAAACGCAGGTCACTCAGGGTGGC,1.55,2.05,0.579,1.27,-0.88,2.57,0.931,1.01,-0.357,0.0435
TCTTGTAGATCGAGCAGGTTAAGAAAGCCTGAGT,-0.145,0.0215,-0.393,0.284,-0.755,0.628,-0.657,1.17,2.46,1.69
CCTTACGGGTCACTAGGTTATAGCACGACGAGCG,4.41,3.03,0.136,2.64,-0.31,5.02,6.65,5.97,3.03,4.94
CTCGAAAGGTCGTGCTCAGGCGAGTATACCAAAC,5,3.56,-0.183,2.93,-0.132,5.03,2.05,3.49,0.448,1.95
ATCGAAAGGTCGATGGTGAGTATACCCACCCGAA,3.01,2.38,-0.15,1.83,0.391,3.29,1.48,1.85,0.714,1.02
CGAACTATGTCATTGACAGGACAGTGAATAGTAA,-0.339,-0.306,-0.302,0.00263,-0.414,0.765,0.677,0.347,0.272,0.497

# — the supplement of paper PMC6555819
